Measured values published in PubChem BioAssay AID492998 (Southern Research Specialized Biocontainment Screening …, 2010).
Out of some 2,300 compounds screened, about 550 (24%) were called active. No rule for the calls is given here. The list is a sample of the results. A call without a number means that no potency is given here. Potency and affinity values are given separately.

Assay: Vero E6 cell cytotoxicity, dose response, cytotoxicity control for non-replicating M. tuberculosis project, secondary assay (AID 492998)
Details: series mostly up to 20 µM

Row | Compound | outcome
1 | CCN1CCC(=NNC(=O)c2ccco2)CC1 | inactive
2 | O=C1NC2(CCC3(CC2)OCCO3)NN1c1ccc(Cl)cc1 | inactive
3 | CC(NC(=O)c1cccc(F)c1)C1CC2CCC1C2 (centres undefined) | inactive
4 | Cc1ccc(C(C)C)c(OCC(=O)OCc2c(C)noc2C)c1 | inactive
5 | CC1CCN(C(=O)c2ccc(-c3ccccc3Cl)o2)CC1 | inactive
6 | CCCn1c(CNc2ccccc2O)nc2ccccc21 | inactive
7 | CCn1c(-c2ccco2)nc2ccccc21 | inactive
8 | O=C(Nc1nc2ccccc2n1CCN1CCCC1)c1ccc(Cl)cc1 | inactive
9 | Cc1ccc(C(=O)n2c(N)nc3ccccc32)cc1 | inactive
10 | Cc1ccc(CC(=O)Nc2ccc(Cl)cn2)cc1 | inactive
11 | COc1cccc(-c2cc3nc4c(c(NCC(C)(C)CN(C)C)n3n2)CCCC4)c1 | inactive
12 | CCOC(=O)CC(NS(=O)(=O)Cc1ccccc1)c1ccc(C)cc1 (centres undefined) | inactive
13 | CCOC(=O)COn1c2c(c3c4no[n+]([O-])c4ccc31)CCCC2 | inactive
14 | COC(=O)c1ccccc1NC(=O)C1CC(c2ccc(F)cc2)=NO1 (centres undefined) | inactive
15 | COc1cc(/C=C2/C(=O)NN(c3cccc(C)c3)C2=O)ccc1OC(=O)c1ccco1 | inactive
16 | O=C(Oc1cccc2cccnc12)c1cccc(-n2cnnn2)c1 | inactive
17 | Cc1nc2ccc(NC(=O)c3ccc([N+](=O)[O-])cc3[N+](=O)[O-])cc2s1 | inactive
18 | CCN(CC)CCNC(=O)c1[nH]c2ccc(OCc3ccccc3)cc2c1C | inactive
19 | CSc1ccccc1NC(=O)c1cc(C(C)C)on1 | inactive
20 | O=C(COc1ccc(-c2ccccc2)cc1)Nc1cccnc1 | inactive
21 | O=C(OCC(=O)N1CCCCC1)c1cc2ccccc2cc1O | inactive
22 | CCOC(=O)c1cc2cc3ccccc3cc2oc1=O | inactive
23 | CCOC(=O)COc1ccc(C(=O)c2ccccc2)c(O)c1 | inactive
24 | Cc1ccn2nc(S(=O)(=O)Nc3c(F)cccc3F)nc2n1 | inactive

Row | Compound | outcome
25 | CN(C)CC/C=C1\c2cc(Cl)ccc2Sc2cc(F)c(F)cc21 | inactive
26 | COc1ccc(C(=O)Nc2ccccc2C(=O)N/N=C/c2ccco2)cc1 | inactive
27 | CCn1cc(/C=N\NC(=O)c2ccc(F)cc2)cn1 | inactive
28 | Cn1c(NC(=O)c2ccccc2)nc2ccccc21 | inactive
29 | Nc1nc2ccccc2n1C(=O)c1ccc(F)cc1 | inactive
30 | Cc1nc2ccc(NC(=O)COc3cccc(F)c3)cc2s1 | inactive
31 | O=C(COC(=O)c1cccc([N+](=O)[O-])c1)NCc1cccs1 | inactive
32 | COc1ccc(CN2CCC(C(=O)Nc3ccc(Oc4cccnc4)cc3)CC2)c(C)c1C | inactive
33 | CSCCOC(=O)COc1ccc(/C=N/NC(=O)c2c(Cl)cnn2C)cc1 | inactive
34 | O=C(COc1ccc(Br)cc1)N/N=C1/SCC(=O)N1Cc1ccco1 | inactive
35 | O=C(C/C=N\OCc1ccc([N+](=O)[O-])cc1)Nc1ccc(Br)cc1 | inactive
36 | COc1ccccc1CCNC(=O)c1ccc(C)o1 | inactive
37 | NC1=NC[C@H](Cc2ccc(O)cc2)N1CCc1cccc2ccccc12 | inactive
38 | CCc1ccc(/C=N/NC(=O)c2ccccn2)cc1 | inactive
39 | CCCCCCCC(=O)NNC(=O)c1ccc(F)cc1 | inactive
40 | O=C(N/N=C/C=C/c1ccccc1)c1ccccn1 | inactive
41 | Cc1ccc(NCCC(=O)c2cccs2)cc1 | inactive
42 | CCCCCCCC(=O)N/N=C(/C)c1c(O)cc(C)oc1=O | inactive
43 | Cc1ccc(-c2noc(CCCC(=O)Nc3cccnc3)n2)cc1 | inactive
44 | CCCc1cc(C(=O)Nc2ccccc2SC)no1 | inactive
45 | COC(=O)CCCC(=O)N1CCCC(C(=O)c2ccc(-c3ccccc3)cc2)C1 (centres undefined) | inactive
46 | CSc1nnc(Cc2ccc3c(c2)OCO3)o1 | inactive
47 | COc1cccc(/C=N/N2C(=O)CSC2=S)c1O | inactive
48 | O=C(OCn1nnc2ccccc2c1=O)c1cccs1 | inactive

Row | Compound | outcome
49 | COc1ccc2cc(C(=O)C3CCCN(Cc4cccc(C)n4)C3)ccc2c1 (centres undefined) | inactive
50 | S=c1c2c(nc3nc[nH]n13)CCC2 | inactive
51 | CC1(C)CC(=O)C2=C(C1)OC(N)=C(C#N)C2C#Cc1ccccc1 (centres undefined) | inactive
52 | Cc1ccc(NC(=O)C(=O)NNC(=O)c2ccccc2C)cc1Cl | inactive
53 | O=C(NC1CCOc2ccccc21)c1ccc(Cl)nc1 (centres undefined) | inactive
54 | CCOC(=O)COc1ccc(C(=O)Nc2cccc(Cl)c2C)cc1 | inactive
55 | CCOC(=O)C(=CNNc1cccc(Cl)c1)C(=O)OCC | inactive
56 | Cc1cc(OCCOCCNCc2ccccc2)ccc1C(C)C | inactive
57 | O=C(OCC#CCSc1nc2ccccc2o1)c1ccco1 | inactive
58 | C/C(=N\O)c1cc(Cl)ccc1O | inactive
59 | O=C(Nc1ccccc1N1CCCC1)c1cccc(F)c1 | inactive
60 | COc1ccc(O)c(C(=O)CC(=O)c2ccc(F)cc2)c1 | inactive
61 | O=C(CCNc1cccc(F)c1)c1cccc([N+](=O)[O-])c1 | inactive
62 | CC12CC3CC(C)(C1)CC(C(=O)N1CCCC1)(C3)C2 | inactive
63 | CSc1ccc(CNc2ncc(-c3cccc([N+](=O)[O-])c3)n2C)cc1 | inactive
64 | COc1cccc(NC(=O)COC(=O)Cc2ccc(Br)cc2)c1 | inactive
65 | CC(C)(C)NCC1(CO)SC(N)=NC1=O (centres undefined) | inactive
66 | Cc1cc(C)nc(SC2CC(=O)N(c3ccc(C)c(C)c3)C2=O)n1 (centres undefined) | inactive
67 | O=C(COc1ccccc1)NC1CCCCC1 | inactive
68 | O=C(OCn1nnc2ccccc2c1=O)C1CCCCC1 | inactive
69 | Cc1ccc2nc(C)c3c(c2c1)COC3 | inactive
70 | Cc1cc2cc(CNC(=O)COc3ccccc3)ccc2n1C | inactive
71 | CC1CC(C)CN(CCOCCSc2ccc(Cl)cc2)C1 (centres undefined) | inactive
72 | COc1ccc(Cl)cc1N=Cc1c(O)c2ccccc2oc1=O | inactive

Row | Compound | outcome
73 | O=C(COC(=O)c1cc(Br)ccc1Cl)NC1CCCC1 | inactive
74 | COC(=O)COc1ccc(S(=O)(=O)N2CCN(c3ccccc3F)CC2)cc1 | inactive
75 | O=C1/C(=C\c2ccco2)SC(=S)N1c1ccc(O)cc1 | inactive
76 | Cc1ccccc1OCCC(=O)OCC(=O)NNC(=O)c1cccs1 | inactive
77 | CCSc1ncc(/C=N/Nc2ccc(Cl)cc2)n1C | inactive
78 | O=C(COC(=O)CCc1c[nH]c2ccccc12)Nc1ccc([N+](=O)[O-])cc1 | inactive
79 | CCCCOC(=O)C1CCCC(C(=O)OCCCC)N1 (centres undefined) | inactive
80 | O=C(COc1ccc2c(c1)CCC2)Nc1ccccn1 | inactive
81 | O=C1NC(=O)N(Cc2ccc(F)cc2)C(=O)/C1=C\c1ccc([N+](=O)[O-])s1 | inactive
82 | O=C1NC(=O)N(Cc2ccco2)C(=O)/C1=C\c1cccn1CCOc1ccc(Cl)cc1 | inactive
83 | OC(CNCCc1ccc(C(F)(F)F)cc1)COc1cccc2ccccc12 (centres undefined) | inactive
84 | O=C(COC(=O)c1cc(Cl)ccc1O)c1ccc2c(c1)OCO2 | inactive
85 | O=C1CC(Sc2ncccn2)C(=O)N1c1ccccc1C(F)(F)F (centres undefined) | inactive
86 | CCOC(=O)c1c(NC(=O)C2COc3ccccc3O2)sc2c1CC(C)(C)NC2(C)C (centres undefined) | inactive
87 | CCOC(=O)CCS(=O)(=O)c1nc(-c2ccccc2)cc(C(F)(F)F)n1 | inactive
88 | COc1ccc(NC(=O)Nc2ccc(O)c3ccccc23)cc1 | inactive
89 | CCOc1ccc2ccccc2c1/C=N/NC(=O)c1ccncc1 | inactive
90 | Cc1ccc(S(=O)(=O)/N=C(\CCl)N2CCOCC2)cc1 | inactive
91 | Cc1cc(CN(C)C)c(O)c(C2(C)CCCCC2)c1 | inactive
92 | CCCCNC(=O)N1CCc2ccccc2C1 | inactive
93 | CCOc1ccccc1OC(=O)c1cc2ccccc2oc1=O | inactive
94 | Cc1ccc(NC(=O)C2CC2c2ccccc2)cc1 (centres undefined) | inactive
95 | O=c1oc(-c2ccccc2[N+](=O)[O-])nc2ccccc12 | inactive
96 | CN(/N=C/c1ccc([N+](=O)[O-])o1)c1ccccc1 | inactive

Row | Compound | outcome
97 | COc1ccc(OC)c(N2C(=O)NC(=O)/C(=C/c3ccc([N+](=O)[O-])s3)C2=O)c1 | inactive
98 | CCC(=O)N1CCN(c2cc3c(cc2F)c(=O)c(C(=O)O)cn3CC)CC1 | inactive
99 | O=C(COC(=O)c1ccccn1)Nc1cccc(Cl)c1Cl | inactive
100 | CCOC(=O)C1CCCN(Cc2nc(Cc3ccccc3Cl)no2)C1 (centres undefined) | inactive
101 | Cc1cc(Br)ccc1OCCCCN1CCC(C)CC1 | inactive
102 | CCCCCOc1ccc(CSC2=NCCN2)cc1[N+](=O)[O-] | inactive
103 | CCc1ccc(C(C)NC(=O)C2CCCO2)cc1 (centres undefined) | inactive
104 | CC1CCN(S(=O)(=O)c2cccc(C(=O)Oc3ccc([N+](=O)[O-])cc3)c2)CC1 | inactive
105 | O=C(Nc1ccc(S(=O)(=O)N2CCOCC2)cc1)c1ccc([N+](=O)[O-])s1 | inactive
106 | Cc1ccc(-c2ccc(/C=N/NC(=O)CN3CCOCC3)o2)cc1[N+](=O)[O-] | inactive
107 | COc1cccc(NC(=O)c2ccc(Cn3cc([N+](=O)[O-])cn3)o2)c1 | inactive
108 | CCS(=O)(=O)c1ncc(Cl)c(C(=O)Nc2ccc(S(=O)(=O)N3CCC(C)CC3)cc2)n1 | inactive
109 | CCN1CCN(Cc2cc(C(C)(C)C)c(O)c(C(C)(C)C)c2)CC1 | inactive
110 | O=C(N/N=C/c1ccc(OC(=O)c2cccs2)cc1)c1ccccn1 | inactive
111 | COc1cc(C2C3=C(CC(C)(C)CC3=O)OC(N)=C2[N+](=O)[O-])ccc1O (centres undefined) | inactive
112 | CC(C)CCNCC(O)CON=C1c2ccccc2-c2ccccc21 (centres undefined) | inactive
113 | O=C(O)c1ccc(NS(=O)(=O)/C=C/c2ccccc2)cc1O | inactive
114 | CCOC(=O)N/N=C\c1ccc([N+](=O)[O-])s1 | inactive
115 | CCOc1ccc(NC(=O)CCC(=O)N/N=C/c2ccc([N+](=O)[O-])s2)cc1 | inactive
116 | O=C(NNc1ccc([N+](=O)[O-])cc1)c1ccccc1Cl | inactive
117 | Cc1cccc(NCc2ccc([N+](=O)[O-])s2)c1 | inactive
118 | O=C(N/N=C/c1ccc(Br)s1)c1ccccc1[N+](=O)[O-] | inactive
119 | CCCOC(=O)c1ccc(NC(=O)Cc2cccs2)cc1 | inactive
